Results on 16 compounds are retold here after PubChem BioAssay.

Activity calls are given as the source filed them.

In experiment [1] the test system is Plasmodium falciparum Sir2 (PF13_0152, Sir2A). Briefly: Plasmodium falciparum Sir2A binding compounds – biochemical, small-molecule microarray, 635 nm fluorescence, primary screen (AID 1098).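 Also: score merges spot fluorescence intensity with its signal-to-noise ratio.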 The conditions noted are these: fluorescence 635 nm, higher = more signal.
A short description of experiment [2]: probe aDKK1 binding to arrayed compounds – biochemical, biotinylated probe, 635/667 nm fluorescence, primary screen (AID 1099).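 Also: score merges 667nm spot fluorescence with signal to noise across triplicate slides; reference of the scale not given here.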 The note with it: small-molecule microarray, higher = more signal.
A short description of experiment [3]: probe aCHRDL2 binding to arrayed compounds – biochemical, biotinylated probe, 635/667 nm fluorescence, primary screen (AID 1100). The note with it: small-molecule microarray, higher = more signal.
Experiment [4] can be described thus: change in splice reporter luminescence, either direction, cell-based, HEK293, spliceosome inhibition project, primary screen (AID 1101).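 Also: HEK293 cells carrying a splicing-competent luciferase reporter gene; test concentration not given here.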 The conditions noted are these: HEK293 splicing luciferase reporter, 24 h, higher = more signal, called active from +8 up or from −8 down.
The target in experiment [5] is Fibroblast growth factor 10 (Homo sapiens) (UniProt O15520). As to the kind of experiment: compounds binding fibroblast growth factor 10 – biochemical, small-molecule microarray, 635 nm fluorescence, primary screen (AID 1102). The conditions noted are these: FGF10 binding, fluorescence 635 nm, higher = more signal.
The test system of experiment [6] is glycogen synthase kinase-3 (GSK3A per assay name; protocol says GSK3B). As to the kind of experiment: compounds binding glycogen synthase kinase-3 – biochemical, small-molecule microarray, 635 nm fluorescence, GSK3A, primary screen (AID 1103). Also: the record names both GSK3A and GSK3B. The note with it: fluorescence 635 nm, higher = more signal.
For experiment [7], the target named is Epidermal growth factor receptor (Homo sapiens) (UniProt P00533). Briefly: compounds binding epidermal growth factor receptor – biochemical, small-molecule microarray, 635 nm fluorescence, primary screen (AID 1104).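 Also: score merges 667 nm emission intensity with spot signal to noise over triplicate slides.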 The note with it: EGFR binding, higher = more signal.
The target of experiment [8] is Follistatin-related protein 3 (Homo sapiens) (UniProt O95633). As to the kind of experiment: compounds binding follistatin-related protein 3 – biochemical, small-molecule microarray, 635 nm fluorescence, primary screen (AID 1105).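 Also: score merges emission near 667 nm and signal to noise per printed spot across three slides.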 The conditions noted are these: FSTL3 binding, higher = more signal.
Experiment [9] addresses Dickkopf-related protein 1 (Homo sapiens) (UniProt O94907). Briefly: small molecules binding DKK1 protein – biochemical, small-molecule microarray, 635 nm fluorescence scan, primary screen (AID 1106).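 Also: score merges emission near 667 nm with signal to noise over three replicate slides.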 The note with it: higher = more signal.
For experiment [10], the system named is Inhibin beta A chain (activin A). Briefly: small molecules binding activin A – biochemical, small-molecule microarray, 635 nm fluorescence scan, primary screen (AID 1107).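 Also: mouse activin A protein probed at 4.33 µg/mL on printed slides; score merges bound-protein fluorescence near 667 nm with spot signal-to-noise.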 The conditions noted are these: INHBA, higher = more signal.

Chain of Follistatin-related protein 3 (Homo sapiens) (O95633 whole entry, looked up): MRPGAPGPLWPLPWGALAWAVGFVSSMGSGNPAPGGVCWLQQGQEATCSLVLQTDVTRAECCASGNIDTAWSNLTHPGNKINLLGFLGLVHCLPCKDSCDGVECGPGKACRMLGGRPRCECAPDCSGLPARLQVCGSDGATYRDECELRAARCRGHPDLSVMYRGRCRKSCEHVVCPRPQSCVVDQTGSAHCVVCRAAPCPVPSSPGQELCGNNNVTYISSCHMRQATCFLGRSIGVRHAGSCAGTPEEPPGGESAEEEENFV
Chain of Epidermal growth factor receptor (Homo sapiens) (P00533 whole entry, looked up): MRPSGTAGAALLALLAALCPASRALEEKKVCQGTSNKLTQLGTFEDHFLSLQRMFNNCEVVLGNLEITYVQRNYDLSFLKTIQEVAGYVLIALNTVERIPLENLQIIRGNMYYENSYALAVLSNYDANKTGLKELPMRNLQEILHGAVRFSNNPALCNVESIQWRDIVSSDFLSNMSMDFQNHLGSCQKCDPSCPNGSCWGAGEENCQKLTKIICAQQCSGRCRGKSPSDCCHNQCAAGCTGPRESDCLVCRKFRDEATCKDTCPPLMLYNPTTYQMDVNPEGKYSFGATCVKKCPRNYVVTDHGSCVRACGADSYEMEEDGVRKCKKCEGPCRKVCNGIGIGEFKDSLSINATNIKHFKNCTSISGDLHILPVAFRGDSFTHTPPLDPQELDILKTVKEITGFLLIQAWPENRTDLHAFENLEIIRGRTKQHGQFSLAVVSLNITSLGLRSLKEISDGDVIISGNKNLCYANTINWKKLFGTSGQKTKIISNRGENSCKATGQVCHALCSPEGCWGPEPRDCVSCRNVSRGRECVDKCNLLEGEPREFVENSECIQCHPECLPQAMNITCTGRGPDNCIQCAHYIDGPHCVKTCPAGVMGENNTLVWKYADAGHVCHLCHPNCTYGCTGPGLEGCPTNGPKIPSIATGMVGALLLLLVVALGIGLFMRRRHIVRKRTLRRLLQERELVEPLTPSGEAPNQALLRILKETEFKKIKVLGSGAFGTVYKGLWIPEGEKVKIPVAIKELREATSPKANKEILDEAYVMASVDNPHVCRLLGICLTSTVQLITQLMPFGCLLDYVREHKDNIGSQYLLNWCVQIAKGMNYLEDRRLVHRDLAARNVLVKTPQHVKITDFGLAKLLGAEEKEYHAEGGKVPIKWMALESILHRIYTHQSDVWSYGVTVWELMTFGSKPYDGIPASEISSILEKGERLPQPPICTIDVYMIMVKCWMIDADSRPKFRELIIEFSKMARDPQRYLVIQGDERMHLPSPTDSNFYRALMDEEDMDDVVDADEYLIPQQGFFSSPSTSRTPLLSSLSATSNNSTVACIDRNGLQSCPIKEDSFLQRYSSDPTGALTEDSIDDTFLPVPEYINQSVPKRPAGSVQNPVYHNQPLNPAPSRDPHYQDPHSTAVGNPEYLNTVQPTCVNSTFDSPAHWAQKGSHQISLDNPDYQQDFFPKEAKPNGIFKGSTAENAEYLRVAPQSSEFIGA
Chain of Fibroblast growth factor 10 (Homo sapiens) (O15520 whole entry, looked up): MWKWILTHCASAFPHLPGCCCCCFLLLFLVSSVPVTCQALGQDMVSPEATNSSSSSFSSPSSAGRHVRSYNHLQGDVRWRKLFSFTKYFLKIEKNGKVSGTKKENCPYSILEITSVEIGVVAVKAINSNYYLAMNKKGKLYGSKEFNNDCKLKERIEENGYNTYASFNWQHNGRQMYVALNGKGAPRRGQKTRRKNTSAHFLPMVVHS
Chain of Dickkopf-related protein 1 (Homo sapiens) (O94907 whole entry, looked up): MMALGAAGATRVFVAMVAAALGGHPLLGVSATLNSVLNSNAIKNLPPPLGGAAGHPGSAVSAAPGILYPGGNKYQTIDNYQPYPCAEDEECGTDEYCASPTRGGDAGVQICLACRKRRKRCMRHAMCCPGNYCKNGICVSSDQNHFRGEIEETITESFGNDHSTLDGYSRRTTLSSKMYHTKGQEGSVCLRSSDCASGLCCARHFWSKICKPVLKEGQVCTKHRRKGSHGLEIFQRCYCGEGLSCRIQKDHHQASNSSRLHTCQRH

In the case of `COC(=O)[C@@]1(Cc2ccccc2)[C@H]2c3cc(C(=O)N(C)C)n(Cc4nc5ccccc5[nH]4)c3C[C@H]2CN1C(=O)c1ccccc1`, the composite z-score in [1] turned out to be 0.88; in [2], 0.52; in [3], 1.21; in experiment [5], 0.742; in [6], 0.64; in experiment [7], 0.226. The composite z-score in [8] was 0.841; in [9] it was -0.416; in experiment [10], 0.893. The z-score in [4] is -2.1 (inactive).

For the compound `O=C1O[C@H](c2ccccc2)[C@H](c2ccccc2)N2[C@H]1[C@@H](C(=O)O)[C@]1(C(=O)Nc3ccccc31)[C@H]2c1ccc(OCCO)cc1`, the composite z-score in experiment [1] was 0.975; in experiment [2], -0.0668; in experiment [3] it was -0.0097; in [5], 0.141; in experiment [6], -0.0583; in experiment [7], -0.055. The composite z-score was 0.0497 in experiment [8], -0.449 in [9] and 0.601 in experiment [10]. For the same compound, in experiment [4], the z-score was -0.749 (inactive).

For `COCCOC(=O)N1C(=O)[C@@]2(c3cc(C#CC4=CCCCC4)ccc31)[C@H](C(=O)N1CCCCCCC1)[C@H]1C(=O)O[C@H](c3ccccc3)[C@H](c3ccccc3)N1[C@@H]2c1ccccc1OCCO`, the composite z-score in experiment [1] was 1.33; in experiment [2], 0.854; in [3], 1.14; in experiment [5] it was 0.536; in experiment [6] it was 1.3; in experiment [7], 0.846. The composite z-score in experiment [8] was determined as 1.44; in [9], 0.865; in [10] it was 1.75. The z-score in [4] is -1.09 (inactive).

As for `COC(=O)C1(CC(C)C)C=C2C(=C(C)C(=O)C2C)CN1` (stereo not given), the composite z-score was -0.211 in experiment [1]; 1.34 in [2]; 1.14 in experiment [3]; 0.069 in experiment [5]; -0.279 in experiment [6]; -0.155 in experiment [7]. The composite z-score in experiment [8] was 0.641; in experiment [9] it was -0.15; in experiment [10] it was 1.43. The z-score in experiment [4] is 1.68 (inactive).

`CC(C)N1C(=O)[C@@]2(Cc3ccccc31)c1ccccc1C(=O)N(Cc1ccccc1)[C@H]2c1ccc(CO)cc1`: the composite z-score in [1] is 0.0154; in experiment [2] it was -1.02; in experiment [3], -1.01; in [5], 0.368; in experiment [6], 0.241; in experiment [7], -0.162. Besides, the composite z-score in experiment [8] was determined as 0.245; in experiment [9], 0.355; in [10], 0.931. In [4], the z-score is 0.144 (inactive).

Take `C=C(CCCC)/C(=C/C[C@@H](OC(C)=O)c1cccc(OCCO)c1)c1cc(C(=O)OC)ccc1OC`: the composite z-score was 1.31 in experiment [1]; -0.113 in experiment [2]; 0.0282 in experiment [3]; -0.004 in experiment [5]; -0.657 in experiment [6]; -0.347 in [7]. In addition, the composite z-score is 0.212 in experiment [8], -0.08 in experiment [9] and 0.863 in experiment [10]. Besides, the z-score in experiment [4] was -0.509 (inactive).

As for `COc1ccc(C(O)C2C=CC3C(=O)N(C)C(=O)C3N2Nc2ccccc2)cc1` (stereo not given), the composite z-score is 0.454 in [1]; -0.0205 in experiment [2]; 0.87 in [3]; 0.663 in experiment [5]; 0.925 in experiment [6]; 0.468 in experiment [7]. In addition, the composite z-score in experiment [8] amounted to 0.441; in experiment [9] it was 0.312; in experiment [10], 0.979. In addition, the z-score in experiment [4] is -0.52 (inactive).

In the case of `COC(=O)[C@@]1(Cc2ccccc2)[C@H]2c3cc(C(=O)N(C)C)n(CCF)c3C[C@H]2CN1C(=O)c1ccccc1`, the composite z-score in [1] is 1.56; in experiment [2], 1.27; in experiment [3], 1.42; in experiment [5], -0.0624; in [6] it was 0.0979; in [7], -0.469. The composite z-score is 0.0598 in experiment [8], -1.23 in experiment [9] and -0.711 in experiment [10]. Also, the z-score in experiment [4] was -1.72 (inactive).

Regarding `COc1cc(CO)cc(I)c1O[C@H]1C=C(C(=O)NCCO)C[C@@H](N(CCN2CCOCC2)C(=O)C2CCCO2)[C@@H]1O` (stereo not given in full), the composite z-score is 0.226 in [1]; -0.309 in [2]; -0.521 in experiment [3]; 0.322 in experiment [5]; 0.507 in [6]; 0.488 in [7]. Moreover, the composite z-score in experiment [8] came to 0.152; in experiment [9] it was 0.516; in experiment [10] it was 0.356. In experiment [4], the z-score is 0.0133 (inactive).

For `COc1ccc(C#Cc2ccc3c(c2)[C@]2(C(=O)N3)[C@H](c3ccccc3OCCO)N3[C@H](c4ccccc4)[C@H](c4ccccc4)OC(=O)[C@H]3[C@@H]2C(=O)NC[C@H](O)c2ccccc2)cc1`, the composite z-score in experiment [1] is 1.3; in experiment [2], 0.183; in experiment [3], -0.0392; in experiment [5], 1.33; in [6], 1.31; in [7] it was 0.573. Besides, the composite z-score in experiment [8] is 1.34; in [9], 1.2; in [10] it was -0.0784. The z-score in experiment [4] is -2.01 (inactive).

`CC(C)c1ccc(NN2C(C(O)C(C)c3ccccc3)C=CC3C(=O)N(c4ccccc4)C(=O)C32)cc1` (stereo not given): the composite z-score in [1] turned out to be 1.28; in experiment [2] it was 1.41; in [3], 1.03; in [5] it was 1.09; in experiment [6], 1.28; in experiment [7], 0.308. In addition, the composite z-score in experiment [8] is 0.838; in [9] it was 0.18; in experiment [10] it was -0.804. In experiment [4], the z-score was 1.77 (inactive).

For the compound `CN(C)CCCC[C@@H]1NC(=O)[C@H]2C[C@@H](C(=O)NCCCCCCNC(=O)CS)[C@@H](c3cccc(OCCO)c3)N2C1=O`, the composite z-score in [1] was 0.872; in experiment [2], 0.094; in [3], 0.366; in experiment [5], 0.124; in experiment [6], 0.846; in [7] it was -0.166. The composite z-score is -0.606 in experiment [8], 0.156 in experiment [9] and -0.364 in experiment [10]. Also, the z-score in experiment [4] is 0.624 (inactive).

Take `[N-]=[N+]=NCc1ccccc1[C@H]1OC(c2ccc(OCCCO)cc2)=N[C@@]1(CCS(=O)(=O)c1ccccc1)C(=O)O`: the composite z-score in experiment [1] is 0.94; in experiment [2], 0.224; in [3], 0.906; in experiment [5], 0.283; in experiment [6] it was 0.0448; in [7] it was -0.371. Moreover, the composite z-score in [8] is -0.0142; in experiment [9], -0.697; in experiment [10], 0.839. Also, the z-score in experiment [4] is 0.436 (inactive).

Consider `CCCN1C(=O)[C@@]2(c3ccc([N+](=O)[O-])cc3)CC(=O)N(C3CCCCC3)[C@@H]2c2ccc(CO)cc21`, for which the composite z-score in [1] is 0.219; in experiment [2], 0.27; in experiment [3], -0.12; in experiment [5], 0.453; in experiment [6], 0.478; in [7] it was 0.121. In addition, the composite z-score in experiment [8] came out at 0.41; in experiment [9] it was 1.2; in experiment [10] it was 0.898. Besides, the z-score in [4] was -0.237 (inactive).

In the case of `COCCCNC(=O)[C@@]1(Cc2ccccc2I)c2ccccc2C(=O)N(C2CCCCC2)[C@H]1c1ccc(CO)cc1`, the composite z-score in experiment [1] is 1.25; in [2] it was 0.015; in [3] it was 0.445; in [5] it was 0.973; in experiment [6], 0.681; in experiment [7], -0.0802. The composite z-score came to 0.0553 in experiment [8], 0.249 in [9] and 0.123 in experiment [10]. In addition, the z-score in experiment [4] is -0.235 (inactive).

With `COC(=O)C(CC#Cc1ccc2c(c1)[C@]1(C(=O)N2)[C@H](C(=O)NC[C@H](O)c2ccccc2)[C@H]2C(=O)O[C@H](c3ccccc3)[C@H](c3ccccc3)N2[C@@H]1c1ccc(O)cc1)C(=O)OC`, the composite z-score is 0.535 in experiment [1]; -0.107 in experiment [2]; 0.369 in [3]; 0.243 in experiment [5]; -0.857 in [6]; 0.221 in experiment [7]. In addition, the results for the composite z-score in experiment [8], in experiment [9] and in experiment [10] were -0.0104, -0.293 and -0.137, respectively. Besides, the z-score in experiment [4] was 0.266 (inactive).
